Measured values from PubChem BioAssay AID1159580 (chemical genetic matrix, 2015).
Out of some 5,500 compounds screened, about 2,000 (36%) were called active. Another 18% or so got no clear call; they are omitted. Rule as the data show it: active = normalized growth mostly below about 0.91 (no sharp cut-off); inconclusive = no clear call, values can overlap the other calls; inactive = mostly above about 0.92. Some of the results follow.

Assay: chemical genetic growth profiling, strain panel (AID 1159580);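 also: tested at 20 µM; growth read once vehicle control cultures reached saturation at 30 °C; 1 = growth at the plate median or of vehicle wells; lower values mean less growth of the strain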
Conditions: S. cerevisiae deletion strains, growth OD

Measured: normalized growth

NC1CCN(O)C1=O (stereo not given)
inactive: locus YAL013W, strain DEP1, hits give low values 1.02 | locus YAL040C, strain CLN3, hits give low values 1.02 | locus YCL061C, strain MRC1 (second series), hits give low values 1.02 | locus YDR363W, strain ESC2, hits give low values 0.986 | locus YER002W, strain NOP16, hits give low values 1.01 | locus YGR078C, strain PAC10, hits give low values 1.02 | locus YNL175C, strain NOP13, hits give low values 1.01 | locus YNL197C, strain WHI3, hits give low values 0.997 | locus YNL224C, strain SQS1, hits give low values 1.02 | locus YOR083W, strain WHI5 (second series), hits give low values 0.985
